The results in this text go back to article PMC11006913.

Common to all, as to assay: PBM; 200 nM protein, PBS
Details in all cases: dsDNA, one strand shown

Test [1] addresses T1, SIX6 (Homo sapiens, UniProt O95475 114-200, L167I).
T1 sequence: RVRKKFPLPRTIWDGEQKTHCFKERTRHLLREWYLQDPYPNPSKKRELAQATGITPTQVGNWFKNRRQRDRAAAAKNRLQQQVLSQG

In test [2] the target is T2, SIX6 (Homo sapiens, UniProt O95475 114-200, L143V).
T2 sequence: T1 sequence with L30V, I54L

In test [3] the target is T3, SIX6 (Homo sapiens, UniProt O95475 114-200, H141N).
T3 sequence: T1 sequence with H28N, I54L

Test [4] has as its target T4, SIX6 (Homo sapiens, UniProt O95475 114-200, T165P).
T4 sequence: T1 sequence with T52P, I54L

For test [5], the target named is T5, SIX6 (Homo sapiens, UniProt O95475 114-200, L167M).
T5 sequence: T1 sequence with I54M

The target in test [6] is T6, SIX6 (Homo sapiens, UniProt O95475 114-200, L143M).
T6 sequence: T1 sequence with L30M, I54L

Test [7] addresses T7, SIX6 (Homo sapiens, UniProt O95475 114-200, L143I).
T7 sequence: T1 sequence with L30I, I54L

The target of test [8] is HOXB6 (Homo sapiens, UniProt P17509 132-218, K202E).
HOXB6 (Homo sapiens, UniProt P17509 132-218, K202E), sequence (P17509 132-218 K202E): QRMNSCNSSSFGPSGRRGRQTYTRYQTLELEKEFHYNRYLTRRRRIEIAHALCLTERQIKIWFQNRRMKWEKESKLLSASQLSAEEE
The target of test [9] is T8, SIX6 (Homo sapiens, UniProt O95475 114-200, T165G).
T8 sequence: T1 sequence with T52G, I54L

Test [10] has as its target T9, SIX6 (Homo sapiens, UniProt O95475 114-200, T139Q).
T9 sequence: T1 sequence with T26Q, I54L

For test [11], the target named is T10, SIX6 (Homo sapiens, UniProt O95475 114-200, T165A).
T10 sequence: T1 sequence with T52A, I54L

The target of test [12] is T11, SIX6 (Homo sapiens, UniProt O95475 114-200, L167V).
T11 sequence: T1 sequence with I54V

Test [13] deals with T12, SIX6 (Homo sapiens, UniProt O95475 114-200).
T12 sequence: T1 sequence with I54L

Test [14] has as its target T13, SIX6 (Homo sapiens, UniProt O95475 114-200, T165I).
T13 sequence: T1 sequence with T52I, I54L

Test [15] deals with HOXB6 (Homo sapiens, UniProt P17509 132-218).
HOXB6 (Homo sapiens, UniProt P17509 132-218), sequence (P17509 132-218): as the sequence (P17509 132-218 K202E) above, with E71K counted along it
The target in test [16] is HOXA7 (Homo sapiens, UniProt P31268 116-202).
HOXA7 (Homo sapiens, UniProt P31268 116-202), sequence (P31268 116-202): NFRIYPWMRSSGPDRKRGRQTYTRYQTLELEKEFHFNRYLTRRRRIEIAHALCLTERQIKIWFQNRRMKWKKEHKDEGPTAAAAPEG
Test [17] has as its target HOXA7 (Homo sapiens, UniProt P31268 116-202, W177C).
Test [18] concerns the target ALX4 (Homo sapiens, UniProt Q9H161 200-286).
The target of test [19] is ALX4 (Homo sapiens, UniProt Q9H161 200-286, Q225E).
ALX4 (Homo sapiens, UniProt Q9H161 200-286, Q225E), sequence (Q9H161 200-286 Q225E): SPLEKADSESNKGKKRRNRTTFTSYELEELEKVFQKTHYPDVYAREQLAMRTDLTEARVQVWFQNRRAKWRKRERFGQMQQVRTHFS
Test [20] addresses HOXA2 (Homo sapiens, UniProt O43364 129-215, R185T).
For test [21], the target named is HOXA2 (Homo sapiens, UniProt O43364 129-215, R185K).
HOXA2 (Homo sapiens, UniProt O43364 129-215, R185K), sequence (O43364 129-215 R185K): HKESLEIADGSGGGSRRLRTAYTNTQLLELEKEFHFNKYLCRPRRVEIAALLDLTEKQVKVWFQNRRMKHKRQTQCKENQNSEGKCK
In test [22] the target is HOXA2 (Homo sapiens, UniProt O43364 129-215, Y150S).
HOXA2 (Homo sapiens, UniProt O43364 129-215, Y150S), sequence (O43364 129-215 Y150S): as the sequence (O43364 129-215 R185K) above, with Y22S, K57R counted along it
For test [23], the target named is HOXA2 (Homo sapiens, UniProt O43364 129-215).
HOXA2 (Homo sapiens, UniProt O43364 129-215), sequence (O43364 129-215): as the sequence (O43364 129-215 R185K) above, with K57R counted along it

Changes are numbered by the printed parent chain.

HOXA7 (Homo sapiens, UniProt P31268 116-202, W177C), sequence (P31268 116-202 W177C): as the sequence (P31268 116-202) above, with W62C counted along it
HOXA2 (Homo sapiens, UniProt O43364 129-215, R185T), sequence (O43364 129-215 R185T): as the sequence (O43364 129-215 R185K) above, with K57T counted along it
ALX4 (Homo sapiens, UniProt Q9H161 200-286), sequence (Q9H161 200-286): as the sequence (Q9H161 200-286 Q225E) above, with E26Q counted along it

Consider CTCGGGCC, for which the binding signal with SIX6 [1] was 9.05 upbm affinity estimate (log intensity, higher = more binding, comparable within an allelic series); with SIX6 [2], 8.95 upbm affinity estimate (log intensity, higher = more binding, comparable within an allelic series); in the test with SIX6 [3] it was 9.05 upbm affinity estimate (log intensity, higher = more binding, comparable within an allelic series); with SIX6 [4], 9.01 upbm affinity estimate (log intensity, higher = more binding, comparable within an allelic series); in the test with SIX6 [5], 8.95 upbm affinity estimate (log intensity, higher = more binding, comparable within an allelic series); with SIX6 [6], 9.01 upbm affinity estimate (log intensity, higher = more binding, comparable within an allelic series). Further, the binding signal with SIX6 [7] is 9.02 upbm affinity estimate (log intensity, higher = more binding, comparable within an allelic series); with HOXB6 [8], 8.97 upbm affinity estimate (log intensity, higher = more binding, comparable within an allelic series); with SIX6 [9], 9.14 upbm affinity estimate (log intensity, higher = more binding, comparable within an allelic series); with SIX6 [10], 9.13 upbm affinity estimate (log intensity, higher = more binding, comparable within an allelic series); with SIX6 [11], 9.09 upbm affinity estimate (log intensity, higher = more binding, comparable within an allelic series); with SIX6 [12], 9.03 upbm affinity estimate (log intensity, higher = more binding, comparable within an allelic series). The binding signal is 9.02 upbm affinity estimate (log intensity, higher = more binding, comparable within an allelic series) with SIX6 [13]; 9.02 upbm affinity estimate (log intensity, higher = more binding, comparable within an allelic series) with SIX6 [14]; 8.82 upbm affinity estimate (log intensity, higher = more binding, comparable within an allelic series) with HOXB6 [15].
AGCGCAGG: the binding signal in the test with SIX6 [1] is 9.08 upbm affinity estimate (log intensity, higher = more binding, comparable within an allelic series); with SIX6 [2] it was 8.96 upbm affinity estimate (log intensity, higher = more binding, comparable within an allelic series); in the test with HOXA7 [16], 8.41 upbm affinity estimate (log intensity, higher = more binding, comparable within an allelic series); with SIX6 [3] it was 9.05 upbm affinity estimate (log intensity, higher = more binding, comparable within an allelic series); with SIX6 [4] it was 8.99 upbm affinity estimate (log intensity, higher = more binding, comparable within an allelic series); with SIX6 [5], 9.06 upbm affinity estimate (log intensity, higher = more binding, comparable within an allelic series). Also, the binding signal with SIX6 [6] is 9.04 upbm affinity estimate (log intensity, higher = more binding, comparable within an allelic series); with SIX6 [7], 9.01 upbm affinity estimate (log intensity, higher = more binding, comparable within an allelic series); in the test with SIX6 [9], 9.15 upbm affinity estimate (log intensity, higher = more binding, comparable within an allelic series); with SIX6 [10], 9.1 upbm affinity estimate (log intensity, higher = more binding, comparable within an allelic series); with SIX6 [11] it was 9.08 upbm affinity estimate (log intensity, higher = more binding, comparable within an allelic series); with SIX6 [12] it was 9.04 upbm affinity estimate (log intensity, higher = more binding, comparable within an allelic series). The binding signal in the test with SIX6 [13] is 9.02 upbm affinity estimate (log intensity, higher = more binding, comparable within an allelic series); with SIX6 [14], 9.03 upbm affinity estimate (log intensity, higher = more binding, comparable within an allelic series); in the test with HOXA7 [17], 8.31 upbm affinity estimate (log intensity, higher = more binding, comparable within an allelic series).
In the case of CTGGCCCA, the binding signal with SIX6 [1] is 8.9 upbm affinity estimate (log intensity, higher = more binding, comparable within an allelic series); with SIX6 [2], 8.81 upbm affinity estimate (log intensity, higher = more binding, comparable within an allelic series); with ALX4 [18], 8.03 upbm affinity estimate (log intensity, higher = more binding, comparable within an allelic series); with SIX6 [3] it was 8.95 upbm affinity estimate (log intensity, higher = more binding, comparable within an allelic series); with SIX6 [4], 8.96 upbm affinity estimate (log intensity, higher = more binding, comparable within an allelic series); with SIX6 [5], 8.89 upbm affinity estimate (log intensity, higher = more binding, comparable within an allelic series). Moreover, the binding signal in the test with SIX6 [6] was 8.86 upbm affinity estimate (log intensity, higher = more binding, comparable within an allelic series); with SIX6 [7], 8.87 upbm affinity estimate (log intensity, higher = more binding, comparable within an allelic series); with ALX4 [19], 8 upbm affinity estimate (log intensity, higher = more binding, comparable within an allelic series); in the test with SIX6 [9], 8.92 upbm affinity estimate (log intensity, higher = more binding, comparable within an allelic series); with HOXA2 [20], 7.24 upbm affinity estimate (log intensity, higher = more binding, comparable within an allelic series); with SIX6 [10], 8.93 upbm affinity estimate (log intensity, higher = more binding, comparable within an allelic series). For the same sequence, the binding signal with SIX6 [11] is 8.92 upbm affinity estimate (log intensity, higher = more binding, comparable within an allelic series); in the test with HOXA2 [21], 10.3 upbm affinity estimate (log intensity, higher = more binding, comparable within an allelic series); with SIX6 [12], 8.88 upbm affinity estimate (log intensity, higher = more binding, comparable within an allelic series); with SIX6 [13], 8.94 upbm affinity estimate (log intensity, higher = more binding, comparable within an allelic series); in the test with SIX6 [14] it was 8.95 upbm affinity estimate (log intensity, higher = more binding, comparable within an allelic series); with HOXA2 [22], 10.4 upbm affinity estimate (log intensity, higher = more binding, comparable within an allelic series). In addition, the binding signal with HOXA2 [23] is 7.1 upbm affinity estimate (log intensity, higher = more binding, comparable within an allelic series).
